FLuc inh: inhibitors of firefly luciferase; P08659; purified firefly luciferase, luminescence, 8 min; Potency, µM (highest dose often 57.1 µM), for inactives: top-dose activity change, negative = inhibition, usual class: inhibitors; 72,000 tested, 2.2% active; AID 411; further: nearly all actives have a fitted effect of over 40% in size
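Titration-based qHTS; buffer 50 mM imidazole pH 7.2, 50 mM KCl, 7 mM MgCl2, 10 uM ATP, 0.01% Tween 20, 0.05% BSA; luciferase/luciferin detector mix added after compound; 8 min, ambient; luminescence.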
Tau fil binding: binders of human tau filaments | P10636 | recombinant tau filaments, thioflavin S fluorescence, 15 h; filaments grown with octadecylsulfate alongside compound | Potency, µM (doses to about 57.1 µM), for the others: at the top dose activity change, negative = inhibition | 71,000 tested, 2% active | AID 596;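 further: actives lower thioflavin S fluorescence by blocking filaments or displacing dye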
Target sequence (P10636 whole entry, looked up): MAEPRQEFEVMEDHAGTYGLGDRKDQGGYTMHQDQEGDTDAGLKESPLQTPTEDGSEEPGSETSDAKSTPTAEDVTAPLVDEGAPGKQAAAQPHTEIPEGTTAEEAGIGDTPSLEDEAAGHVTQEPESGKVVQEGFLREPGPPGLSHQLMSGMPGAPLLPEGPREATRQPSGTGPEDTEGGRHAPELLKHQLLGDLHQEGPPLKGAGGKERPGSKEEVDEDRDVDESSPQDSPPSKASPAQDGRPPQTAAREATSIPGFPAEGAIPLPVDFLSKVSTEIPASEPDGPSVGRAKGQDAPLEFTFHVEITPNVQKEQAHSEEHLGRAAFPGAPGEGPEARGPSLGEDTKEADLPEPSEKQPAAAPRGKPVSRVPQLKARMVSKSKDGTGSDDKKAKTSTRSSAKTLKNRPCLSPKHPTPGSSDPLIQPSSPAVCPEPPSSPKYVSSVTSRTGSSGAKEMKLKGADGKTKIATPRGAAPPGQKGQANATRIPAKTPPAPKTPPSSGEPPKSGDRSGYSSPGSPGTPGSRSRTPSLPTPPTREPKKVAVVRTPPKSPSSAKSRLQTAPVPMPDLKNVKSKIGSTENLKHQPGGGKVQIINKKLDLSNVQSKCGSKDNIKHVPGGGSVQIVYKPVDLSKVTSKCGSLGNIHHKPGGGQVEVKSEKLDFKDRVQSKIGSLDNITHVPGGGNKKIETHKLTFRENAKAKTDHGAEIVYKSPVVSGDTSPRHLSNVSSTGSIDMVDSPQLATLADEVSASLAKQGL
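His-tagged recombinant human tau (exons 2, 3, 10; 1 uM final) fibrillized with 30 uM sodium octadecylsulfate, 15 h at 37 C, in pH 7.4 HEPES buffer with 10 uM thioflavine S and 5 mM DTT. Reduced ThS fluorescence (450/510 nm) marks activity.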
ALOX15 inhib: 15-hLO (ALOX15) enzyme inhibition; purified 15hLO-1, xylenol orange hydroperoxide absorbance; 74,000 tested, 1.4% active; Potency, µM (highest dose often 57.1 µM), inactives show at the top dose activity change, negative = inhibition, actives largely listed as inhibitors; AID 887; further: nearly all actives have a fitted effect of over 55% in size
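40 nM 15hLO-1 + cpd, 15 min RT; start w/ 50 uM AA (final), 6 min RT; stop/detect w/ 200 uM XO + 300 uM Fe(II) in 50 mM H2SO4, 30 min; A573/A405. Buffer 25 mM Hepes pH 7.5, 0.01% Triton X-100. No-enzyme wells as negative control.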
ERK AVP block: vasopressin-driven ERK pathway inhibition; HEK293-V1b, vasopressin-stimulated pERK AlphaScreen; Potency, µM (top dose mostly 57.5 µM), for inactives: at the top dose activity, negative = inhibition, usual class: inhibitors; 72,000 tested, 0.99% active; AID 995; further: nearly all actives have a fitted effect of over 55% in size
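HEK293 cells stably expressing V1b receptor, seeded overnight in 1% FBS, were treated with compounds for 30 min at 37C, then stimulated 5 min with 25 nM vasopressin; phospho-ERK read by AlphaScreen SureFire after lysis.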
Bst PK mod: alters activity of Bacillus stearothermophilus pyruvate kinase | purified pyruvate kinase, luminescence ATP production; ribose 5-phosphate activator present at AC10 | Potency, µM | 51,000 tested, 1.2% active | AID 361; in the data active means potency below about 11 µM; inconclusive means mostly about 12 µM to 25 µM;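 the screen sought inhibitors and activators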;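 further: scaled between full activation by ribose 5 phosphate and full inhibition by luteolin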
DNA Pol III inh: DNA polymerase III holoenzyme inhibition; 71,000 tested, 0.25% active; Potency, µM (titrated, usually from 57.1 µM), inactives show at the highest dose activity change, negative = inhibition; reconstituted DNA polymerase III holoenzyme replication, biochemical
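Reconstituted *E. coli* holoenzyme (0.35 nM Pol III, 1 nM beta, 154 nM SSB, 2 nM primase) was preincubated with compound for 15 min at RT. Synthesis on 1.4 nM ssM13Gori ran 35 min, then was stopped with PicoGreen/EDTA and read as dsDNA fluorescence.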
* = called active by the depositor; i = inactive; ? = inconclusive; . = no result shown; ! = a repeat was not active; [ ] = another dose, or the depositor's remark. Shown are actives, neighbours in structure and some others; about 6% of the full set was active somewhere. Unless noted, the call rests on the fitted dose curve; in most records, active means well fitted curve in the direction sought with a large enough effect; inconclusive means small, poorly fitted or top-dose-only effect, or another doubt; inactive means no such curve, though single readings can be large; an effect the other way counts as inactive or inconclusive. Unless noted, on the % scale 0 is the no-effect control and ±100 the full control effect; potency means the concentration at half of the fitted maximal effect.

SMILES | FLuc inh | Tau fil binding | ALOX15 inhib | ERK AVP block | Bst PK mod | DNA Pol III inh
C=CCN1C[C@@H](C)N([C@H](c2ccc(C(=O)N(CC)CC)cc2)c2cccc(OC)c2)C[C@H]1C | -3% | 4% | 12% | -1% | . | -2%
N#CS.N=C=S.N=C=S.[Cu].[NH2-].[NH2-].[NH2-].[NH2-].c1ccc2ncccc2c1 | 2%[11.4 µM] | -4%[11.4 µM] | 2.5µM* | 6%[11.5 µM] | . | -9%[11.4 µM]
C=C(C)[C@H]1Cc2c(ccc3c2O[C@H]2COc4cc(OC)c(OC)cc4[C@@H]2C3=O)O1 | 5% | -3% | -15% | 6% | . | -5%
CN1CCN(c2ccc([N+](=O)[O-])c3[nH]o[n+](=O)c23)CC1 | -10%[11.4 µM] | 94%[11.4 µM] | -8%[11.4 µM] | ? | . | -5%[11.4 µM]
C[N+]1(C)[C@@H]2CC[C@H]1CC(OC(=O)c1c[nH]c3ccccc13)C2 (some centres not stated) | -4% | -9% | 16µM* | ? | . | -3%
CCOc1ccc(Br)c(C2(O)CC(C)N(C)CC2C)c1 (configuration not stated) | 25µM* | 9% | -7% | -9% | . | 5%
COc1cc2c(cc1OC)[C@@H]1C(=O)c3ccc(OC)c(CC=C(C)C)c3OC1CO2 (some centres not stated) | . | . | 16µM* | -11% | . | .
C=CCN1CCc2cccc3c2[C@@H]1Cc1ccc(O)c(O)c1-3 | -16% | -26% | ? | ? | . | -7%
CCCOc1ccc2[nH]cc(C3=CCNCC3)c2n1 | 13µM* | ? | ? | 12% | . | -3%
c1ccc(C[N+]23CN4CN(CN(C4)C2)C3)cc1 | 2%[11.4 µM] | 6%[11.4 µM] | -4%[11.4 µM] | 19%[11.5 µM] | . | -10%[11.4 µM]
C[C@@]12CC[C@H]3[C@H](CCC4=CC(=O)CC[C@H]43)[C@H]1CC[C@H]2OC1(O)C(=O)c2ccccc2C1=O | 4%[11.4 µM] | 2%[11.4 µM] | -1%[11.4 µM] | 15%[11.5 µM] | . | -14%[11.4 µM]
CN(C)c1ccc(P(=S)(N(C)C)N(C)C)cc1 | -2% | 2% | -1% | 4% | >57 | 5%
Cn1c(O)c(C=NCc2ccco2)c(=O)n(C)c1=O | 4% | -5% | 32µM* | ? | . | 3%
C[N+]1(C)[C@@H]2CC[C@H]1CC(OC(=O)C(CO)c1ccccc1)C2 (some centres not stated) | 2%[25.5 µM] | . | . | . | >26 | .
CN1CCN(c2ccc(N)c(N3CCN(C)CC3)c2)CC1 | -7% | 20µM* | -7% | ? | >57 | -18%
C[C@H]1C(=O)O[C@H]2CCN3CC=C(COC(=O)[C@](C)(O)[C@@]1(C)O)[C@H]23 | -3%[11.4 µM] | 0% | . | . | . | 4%
C/C=C(\C)C(=O)O[C@@H]1C(C)=C2[C@H]([C@@H]1OC(=O)CCCCCCC)[C@@](C)(OC(C)=O)C[C@@H](OC(=O)CCC)[C@@]1(O)[C@H]2OC(=O)[C@]1(C)O | 0% | -18% | 20µM* | 20% | . | 1%
Cc1cccc(C2=NCC(=O)N(CC(=O)NCc3ccco3)c3sc4c(c32)CCCC4)c1 | 0% | 48% | 25µM* | 6% | >57 | -1%
c1ccc(CCCN2CCN(CCOC(c3ccccc3)c3ccccc3)CC2)cc1 | 1% | -6% | 25µM* | ? | . | -2%
NNC(=O)c1ccc(O)cc1 | 13µM* | 7% | -6% | -4% | . | -6%
CC(C)CC(N(C)C)C1(c2ccc(Cl)cc2)CCC1 (configuration not stated) | . | . | 20µM*! | ? | . | .
Cc1ncc([N+](=O)[O-])n1CCN=[N+]=[N-] | -1%[11.4 µM] | 6%[11.4 µM] | 1%[11.4 µM] | -14%[11.5 µM] | . | -5%[11.4 µM]
CC(C)Nc1ccc(Nc2ccccc2)cc1 | . | 16µM* | ? | -7% | . | -4%
COCc1cc(C)c(C#N)c(=S)[nH]1 | 0% | 3% | 1.6µM* | -18% | >57 | 3%
CN(c1ccccc1)S(=O)(=O)c1cccc(C(=O)N2CCN(c3ccccn3)CC2)c1 | 4% | 14% | 3% | 25µM* | >57 | -3%
SMILES | FLuc inh | Tau fil binding | ALOX15 inhib | ERK AVP block | Bst PK mod | DNA Pol III inh
C[C@@H]1[C@H]2C=C[C@@H]1[C@@H](c1c3ccc(=O)c(O)c-3oc3c(O)c(O)ccc13)[C@@H]2C(=O)O | -4%[11.4 µM] | ? | ? | 7%[11.5 µM] | . | 0.13µM*
COC1=C[C@H]2[C@@H]3Cc4ccc(OC)c(O)c4[C@@]2(CCN3C)CC1=O | 4%[11.4 µM] | ? | . | . | . | -7%
CN(C)C1(c2nnnn2-c2ccc(Cl)cc2)CCCCC1 | 1% | -12% | -1% | . | . | -4%
Cn1nc(-c2ccc(OCC(=O)N3CCN(Cc4ccccc4)CC3)cc2)c2ccccc2c1=O | 3% | 6% | -10% | 32µM* | >57 | -4%
Cc1cccc(N2CCc3c2nc2ccccc2c3N)c1 | ? | 10% | -16% | 25µM*! | . | -9%
C[C@@H]1Cc2cc3c(cc2C(c2ccc(N)cc2)=NN1)OCO3 | -4% | 40µM* | ? | ? | . | -3%
CN1C[C@@H](C(=O)N[C@]2(C)O[C@]3(O)[C@H]4CCCN4C(=O)[C@H](Cc4ccccc4)N3C2=O)C[C@H]2c3cccc4[nH]cc(c34)C[C@@H]21 | 2% | -2% | -22% | -6% | . | -5%
Fc1ccc(C(OCCN2CCN(CCCc3ccccc3)CC2)c2ccc(F)cc2)cc1 | 2% | ? | -10%[25.6 µM] | ? | . | -1%
CCOC(=O)CC(SP(=O)(OC)OC)C(=O)OCC (configuration not stated) | . | 11% | ? | 0% | . | -7%
C[C@H](N)[C@H](O)c1ccc(O)c(O)c1 | -9%[25.5 µM] | 21%[25.6 µM] | 3.2µM*! | -14%[25.7 µM] | . | 5µM*
CN(C)c1ccc(N)cc1 | . | 13µM* | ? | ? | . | -8%
CC(C)[N+](=O)[O-] | . | 6% | 6% | 8% | . | 0%
Cc1cc(N2CCOCC2)nc2ccc(NC(=O)CCC(=O)N3CCC4(CC3)OCCO4)cc12 | 13µM* | -5% | 11% | 2% | . | 2%
COc1ccc(C[C@@H]2NC[C@H](O)[C@H]2OC(C)=O)cc1 | 1%[11.4 µM] | ? | . | . | . | -10%
C=CCN1C[C@H](C)N([C@H](c2ccc(C(=O)N(CC)CC)cc2)c2cccc(O)c2)C[C@H]1C | 4% | 40µM* | -1%[25.6 µM] | 2% | . | -4%
CC(C)C[C@H]1C(=O)N2CCC[C@@H]2[C@]2(O)O[C@](NC(=O)[C@H]3C=C4c5cccc6[nH]cc(c56)C[C@H]4N(C)C3)(C(C)C)C(=O)N12 | -4%[11.4 µM] | i | . | . | . | 9%
CC1=CC(=O)NP(=O)(Oc2ccc3ccccc3c2)N1 (configuration not stated) | -3% | -4% | 13µM* | -3% | >57 | -2%
C[C@H]1[C@@H](O)[C@@H](C)/C=C\C=CCC\C=C/C=C\C=C/C=C[C@@H](O[C@H]2O[C@@H](C)[C@@H](O)[C@@H](N)[C@@H]2O)C[C@@H]2O[C@@](O)(C[C@@H](O)[C@H]2C(=O)O)C[C@@H](O)[C@@H](O)CC[C@@H](O)C[C@@H](O)C[C@@H](O)CC(=O)O[C@H]1C | 8%[25.5 µM] | 14%[25.6 µM] | 7.9µM* | -9%[25.7 µM] | . | -6%[25.6 µM]

Screening results deposited in PubChem by National Center for Advancing Translational Sciences (NCATS).
